About 79,000 compounds went through this panel and 15% of them were active in at least one assay; those are over-represented in the sample as a whole. Values without a mark were called inactive. Rule as the data show it: active = growth inhibition above about 70%; inactive = the rest.

The nature of the test: NCI Yeast Anticancer Drug Screen. Data for the rad50 strain (AID 155).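 Also: 0% = growth of vehicle-only cultures of the same strain.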 The following applies: S. cerevisiae rad50 strain growth inhibition; at 50.0 µM; hits give high values. On the procedure:
Growth inhibition of yeast strains with defined genetic alterations is measured as a screen for potential anti-cancer activity. Selected strains with alterations in DNA damage repair or cell cycle control were exposed to compounds and growth inhibition was measured relative to vehicle treated controls. The strain used in this assay is rad50
On to `O=S(=O)(O)c1cc2c3ccccc3ccc2c2ccccc12`, for which the growth inhibition was 1.75%.
Next, `CC(C)[C@@H]1CC[C@@H](C)C[C@H]1N`: -16.7%.
For `O/N=C1\CC2(N3CCOCC3)CCC1(c1ccccc1)CC2`, the growth inhibition was 11.5%.
The result for `O=C(/C=C/c1ccccc1)CC(=O)c1ccccc1.O=C(/C=C/c1ccccc1)CC(=O)c1ccccc1.[Cu]` reads -17.1%; that for `CCCCCCCCCC(O)CCCC(O)C(O)CCCCCCC(=O)O` (stereo not given), 13.1%.
The result for `Cc1ccc(NC(=O)c2ccc(C)c(N)c2)c(C)c1` reads -16.2%; that for `Cc1ccc(S(=O)(=O)C2(NC(=O)C3CC3)CC2)cc1`, -6.5%.
Next, `O=[N+]([O-])c1nccn1CCC[n+]1ccc2ccccc2c1`: -25.4%; `NC(=S)NNc1ccccc1`: 0.2%; `CCOC(=O)Cn1c(C(F)(F)F)nc2nc(Cl)c(Cl)nc21`: -0.6%.
With `c1ccc(CNC2CC3CCC2C3)cc1` (stereo not given), the growth inhibition is -17.6%.
Next, `Cc1ccc2cc(N)ccc2c1`: -2.9%; `CN(C)Cc1c[nH]c2nc[nH]c(=O)c12`: -1.3%; `CN1CCCCCCCC(=O)C(OC(=O)c2ccc([N+](=O)[O-])cc2)CCCCCCC1` (stereo not given): 33.5%.
The result for `NCc1ccccc1[N+](=O)[O-]` reads 11.4%; that for `O=[N+]([O-])c1ccc(Cl)c(C=NC23CC4CC(CC(C4)C2)C3)c1`, -13.6%; that for `COc1cc(Cl)ccc1NC(=O)Oc1ccc(-c2ccccc2)cc1Cl`, 65.8%.
For `Cc1cc(N(CCC#N)CCC#N)ccc1/C=C(\NC(=O)/C=C/c1ccccc1)NC(=O)Nc1ccc(Cl)cc1`, the growth inhibition is 13.5%.
Next, `CCCC(=O)NC(NC1CCCCC1)(C(=O)OCC)C(F)(F)F` (stereo not given): -17.3%.
The result for `Cc1ccc2[nH]c(=S)[nH]c(=S)c2c1` reads 19.9%; that for `CCOc1cc2c(cc1Cc1ccc3c(c1)OCO3)OCO2`, -8.15%; that for `CCOC(=O)C1Cc2ccccc2OC1=O` (stereo not given), -9.4%.
Take `CCOC(=O)C1C=NC([N+](=O)[O-])=C1Br` (stereo not given): the growth inhibition is 0.15%.
`CC(C)=C1CCC/C1=N\Nc1ccc([N+](=O)[O-])cc1[N+](=O)[O-]`: the growth inhibition is -5.9%.
The result for `COCCOCc1nc(C#N)c(N)o1` reads -6.6%; that for `COc1ccccc1NC(=O)C1=C(C)NC(C)=C(C(=O)Nc2ccccc2OC)C1c1ccccc1Cl`, 11.3%; that for `O=C(/C(=C\c1ccc(Cl)cc1)c1ccccc1)c1ccccc1`, -38%.
The result for `CCCCCCCCCCCCCCCc1c(NC(C)(CC)[P+](=O)O)c(=O)n(C)n1C` (stereo not given) reads -41.5%; that for `Clc1ccc(Nc2ncco2)cc1Cl`, 16.7%; that for `O=C(O)CN(CC(=O)O)CC(=O)O`, -9.7%.
Next, `O=C(C[n+]1ccccc1-c1ccccn1)c1ccc(-c2ccccc2)cc1`: 7.9%.
Consider `C=CCCCCCCCCCCCCCCC`, for which the growth inhibition was -36%.
Next, `C/C(=N\NC(=O)c1ccncc1)c1cccc(Br)c1`: 12%.
Next, `S=c1sc2c(Cl)ncnc2n1-c1ccccc1`: 1.55%.
Next, `O=C(O)C(CO)N=Cc1nc(-c2ccccc2)oc1O` (stereo not given): 0.2%; `O=C(NCC1CC1)NC(=O)c1ccccc1F`: -4.3%; `S=C(NCCS)Nc1ccccc1`: -0.6%.
In the case of `CC(C)(Cl)C1CCC(CC(Cl)(Cl)Cl)CC1` (stereo not given), the growth inhibition is 5.3%.
For `O=c1[nH]cnc2c1ncn2C1CCC(CO)O1` (stereo not given), the growth inhibition is -11%.
The result for `CCCOC(=O)C(OC(=O)c1ccccc1)C(OC(=O)c1ccccc1)C(=O)OCCC` (stereo not given) reads -0.65%.

The record behind these values is PubChem BioAssay (NCI).
